For eleven compounds, outcome and AC50 results are on record in PubChem BioAssay (EPA / NIEHS).

Each structure is given as a SMILES string. Results filed as inconclusive are left out. Calls of active or inactive are those of the source. How the source made its calls: active means hit-call score of the fitted dose curve at least 0.9, where 1 is the maximum; inconclusive means response in the unintended direction; inactive means score below 0.9.

In general, AC50 refers to the concentration giving half of the maximal activity seen.

Assay [1] can be described thus: ACEA_AR_agonist_AUC_viability: ACEA Biosciences xCELLigence Real-Time Cell Analysis on Androgen Receptor Agonism for Viability (AID 2283775).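 On AC50: viability read 80 hours after compound addition.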 In a few lines:
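22Rv1 cells; impedance growth kinetics; 8-pt 1:4 dilutions from 100 uM top final, ≤0.5% DMSO; n = 2; 80 h read; AUC viability, loss-of-signal vs DMSO.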

Assay [2] is described as follows: ACEA_AR_antagonist_AUC_viability: ACEA Biosciences xCELLigence Real-Time Cell Analysis on Androgen Receptor Antagonism for Viability (AID 2283776).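 Further: 22Rv1 human prostate cancer cells growing on impedance electrode plates; area under impedance growth curve at 80 h after dosing as viability; hits lower the growth signal relative to DMSO meaning cytotoxicity.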 In a few lines: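 Real-time electrical impedance tracks 22Rv1 proliferation after continuous compound exposure (top 100 uM final, 1:4 steps, 8 concentrations). The 80 h area-under-curve serves as the cytotoxicity readout relative to DMSO.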

The nature of assay [3]: ACEA_ER_AUC_viability: ACEA Biosciences xCELLigence Real-Time Cell Analysis on Estrogen Receptor Agonism for Viability (AID 2283782).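 Further: hit means loss of impedance signal meaning reduced cell growth or viability.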 The method in brief: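 Viability endpoint: reduced impedance area under the curve relative to DMSO, recorded by real-time electrode sensing over ~80 h of continuous exposure. Duplicate plates of T47D in hormone-depleted medium; eight concentrations, 1:4 dilutions, 100 uM maximum.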

A short description of assay [4]: STM_H9_NormalizedViability: Cytotoxicity Assessment at 120 hours in the Stemina devTOX quickPredict H9 human embryonic stem cell (hESC)-based Assay (AID 2283784). In a few lines: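 Viability endpoint: background-corrected CellTiter-Fluor RFU expressed relative to the 0.1% DMSO mean on each plate. Undifferentiated H9 cells were treated with daily re-dosing and media change, and loss of signal was fitted.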

The target in assay [5] is AR (gene 367) (UniProt P10275). Briefly: ACEA_AR_antagonist_80hr: ACEA Biosciences xCELLigence Real-Time Cell Analysis on Androgen Receptor Antagonism for Proliferation (AID 2283787).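 Further: 22Rv1 human prostate cancer cells with growth followed by electrical impedance; hits lower the impedance growth signal relative to DMSO.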 The method in brief:
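Impedance-based real-time growth of 22Rv1 prostate cells, read 80 h after dosing. Eight concentrations, 1:4 series, top 100 uM final (0.5% DMSO), n = 2; signal decrease scored against DMSO.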

For assay [6], the target named is zebrafish Estrogen Receptor (ESR1), esr1 (gene 259252) (UniProt P57717). Description: ATG_zfER1_XSP1: Attagene TRANS-FACTORIAL Multi-Species (XSP1) HepG2 Assay for zebrafish Estrogen Receptor (ESR1) (AID 2283772). The method in brief:
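Trans-activation readout: transfected zebrafish ER-Gal4 drives a UAS reporter in human HepG2 liver cells. After 24 h compound exposure (medium containing 3 nM 6-alpha-fluorotestosterone), induced reporter transcripts were quantified by RT-PCR with capillary electrophoresis, relative to DMSO.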

The subject of assay [7] is zebrafish Estrogen Receptor (ESR2B), gene 317733. Description: ATG_zfER2b_XSP1: Attagene TRANS-FACTORIAL Multi-Species (XSP1) HepG2 Assay for zebrafish Estrogen Receptor (ESR2B) (AID 2283773). The method in brief:
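Medium contained 3 nM 6-alpha-fluorotestosterone. Reporter mRNA induction by exogenous zebrafish ER2b-Gal4 chimera was read 24 h post-dose in transiently transfected HepG2 cells, using RT-PCR, fluorescent labelling, HpaI digestion and capillary electrophoresis.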

Assay [8] relates to frog Estrogen Receptor (ESR2), gene 100174814. Briefly: ATG_frER2_XSP1: Attagene TRANS-FACTORIAL Multi-Species (XSP1) HepG2 Assay for frog Estrogen Receptor (ESR2) (AID 2283774). In a few lines:
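Reporter mRNA from a multiplexed TRANS system, measured by RT-PCR with fluorescent labelling and capillary electrophoresis, 24 hours after chemical exposure. Human HepG2 liver cells carried exogenous frog ER-Gal4 chimera; medium included 3 nM 6-alpha-fluorotestosterone; increases versus DMSO analysed.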

Assay [9] concerns frog Estrogen Receptor (ESR1), gene 398734. Description: ATG_frER1_XSP1: Attagene TRANS-FACTORIAL Multi-Species (XSP1) HepG2 Assay for frog Estrogen Receptor (ESR1) (AID 2283777). In a few lines:
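HepG2 cells transiently transfected with GAL4-UAS reporter units and frog ER–Gal4 chimera were dosed for 24 h with 3 nM 6-alpha-fluorotestosterone present. Reporter mRNA was measured by RT-PCR and capillary electrophoresis; gain of signal fitted versus DMSO.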

The test system of assay [10] is zebrafish Estrogen Receptor (ESR2A), gene 317734. Briefly: ATG_zfER2a_XSP1: Attagene TRANS-FACTORIAL Multi-Species (XSP1) HepG2 Assay for zebrafish Estrogen Receptor (ESR2A) (AID 2283778). In a few lines: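 Reporter transcripts were quantified by RT-PCR, 6-FAM labelling, HpaI digestion and capillary electrophoresis after 24 h dosing. The cells were HepG2 transiently carrying a zebrafish ER2a–Gal4 construct plus multiplexed UAS reporters; medium contained 3 nM 6-alpha-fluorotestosterone.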

The target in assay [11] is chicken Estrogen Receptor (ESR1), ESR1 (gene 396099) (UniProt P06212). Description: ATG_chERa_XSP1: Attagene TRANS-FACTORIAL Multi-Species (XSP1) HepG2 Assay for chicken Estrogen Receptor (ESR1) (AID 2283779). In a few lines: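 Trans-activation of an exogenous chicken ERα–Gal4 chimera read as reporter transcript (RT-PCR, fluorescent labeling, capillary electrophoresis) after 24 h compound exposure of transfected HepG2; medium held 3 nM 6-alpha-fluorotestosterone. Positive-direction fit against DMSO.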
Chain of chicken Estrogen Receptor (ESR1), ESR1 (gene 396099) (P06212 whole entry, looked up, the tested form may be a part): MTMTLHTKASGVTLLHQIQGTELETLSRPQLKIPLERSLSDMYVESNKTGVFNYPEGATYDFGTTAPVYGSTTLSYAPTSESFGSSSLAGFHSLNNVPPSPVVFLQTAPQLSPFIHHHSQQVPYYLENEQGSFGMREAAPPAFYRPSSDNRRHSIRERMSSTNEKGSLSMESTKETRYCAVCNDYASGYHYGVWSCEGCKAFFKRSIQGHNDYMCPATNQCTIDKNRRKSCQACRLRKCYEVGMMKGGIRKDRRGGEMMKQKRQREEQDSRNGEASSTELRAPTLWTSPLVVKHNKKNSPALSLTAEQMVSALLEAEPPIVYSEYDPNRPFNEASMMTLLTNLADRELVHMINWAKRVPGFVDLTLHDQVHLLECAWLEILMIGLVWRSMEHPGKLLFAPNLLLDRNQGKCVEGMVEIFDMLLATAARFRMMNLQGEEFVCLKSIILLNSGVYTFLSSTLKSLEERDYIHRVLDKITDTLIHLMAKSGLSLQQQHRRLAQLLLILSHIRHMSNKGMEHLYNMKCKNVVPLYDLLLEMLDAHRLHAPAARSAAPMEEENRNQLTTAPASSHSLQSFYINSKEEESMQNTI

Assay [12] deals with turtle Estrogen Receptor (ESR1), gene 101933533. Description: ATG_trERa_XSP1: Attagene TRANS-FACTORIAL Multi-Species (XSP1) HepG2 Assay for turtle Estrogen Receptor (ESR1) (AID 2283781). The method in brief: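 Transactivation measured 24 h post-dose as reporter mRNA (RT-PCR, fluorescent capillary electrophoresis) from an NR-Gal4 turtle ER construct in HepG2. Medium included 3 nM 6-alpha-fluorotestosterone; increase over DMSO fitted.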

The target in assay [13] is Estrogen receptor beta (Homo sapiens) (UniProt Q92731). Description: ATG_hERb_XSP1: Attagene TRANS-FACTORIAL Multi-Species (XSP1) HepG2 Assay for human Estrogen Receptor (ESR2) (AID 2283788). In a few lines:
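HepG2 cells transiently transfected with multiplexed GAL4-UAS reporter units carrying chimeric human ERβ-Gal4; 24 h compound exposure with 3 nM 6-alpha-fluorotestosterone present. Reporter mRNA quantified by RT-PCR, FAM labelling and capillary electrophoresis; gain-of-signal fitted versus DMSO.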

The target in assay [14] is Estrogen receptor (Homo sapiens) (UniProt P03372). Description: ATG_hERa_XSP1: Attagene TRANS-FACTORIAL Multi-Species (XSP1) HepG2 Assay for human Estrogen Receptor (ESR1) (AID 2283780). In a few lines: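 Reporter transcripts from multiplexed GAL4-UAS units driven by NR-Gal4 chimeras in transiently transfected HepG2 were measured by RT-PCR with capillary electrophoresis 24 h post-dose, with 3 nM 6-alpha-fluorotestosterone present; gain-of-signal relative to DMSO.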
Chain of Estrogen receptor (Homo sapiens) (P03372 whole entry, looked up, the tested form may be a part): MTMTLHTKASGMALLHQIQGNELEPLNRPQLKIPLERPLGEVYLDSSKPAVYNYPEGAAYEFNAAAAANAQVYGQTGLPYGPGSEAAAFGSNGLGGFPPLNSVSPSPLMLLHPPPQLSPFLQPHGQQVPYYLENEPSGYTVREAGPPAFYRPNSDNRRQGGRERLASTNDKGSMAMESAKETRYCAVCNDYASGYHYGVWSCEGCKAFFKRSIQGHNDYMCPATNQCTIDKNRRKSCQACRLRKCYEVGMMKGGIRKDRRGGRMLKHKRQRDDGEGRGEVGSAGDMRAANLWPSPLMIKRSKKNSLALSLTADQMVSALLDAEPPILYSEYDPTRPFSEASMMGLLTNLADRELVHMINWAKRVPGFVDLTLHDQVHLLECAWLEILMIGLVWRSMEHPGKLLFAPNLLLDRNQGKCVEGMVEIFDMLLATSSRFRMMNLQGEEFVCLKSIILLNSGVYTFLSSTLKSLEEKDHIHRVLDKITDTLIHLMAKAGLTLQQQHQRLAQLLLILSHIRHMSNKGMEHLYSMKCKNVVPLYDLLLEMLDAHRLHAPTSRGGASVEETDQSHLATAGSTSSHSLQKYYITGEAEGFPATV

Assay [15] deals with turtle Androgen Receptor (AR), gene 101947425. Description: ATG_trAR_XSP1: Attagene TRANS-FACTORIAL Multi-Species (XSP1) HepG2 Assay for turtle Androgen Receptor (AR) (AID 2283786). In a few lines: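 Partial androgen stimulation is provided by 3 nM 6-alpha-fluorotestosterone in a multi-species trans-factorial panel expressing a turtle AR–GAL4 fusion in HepG2. After 24 h, reporter mRNA is measured by RT-PCR and capillary electrophoresis and fitted upward against DMSO.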

Assay [16] has as its target GAL4 Transcription Factor (Internal Marker), GAL4 (gene 855828) (UniProt P04386). Description: ATG_GAL4_XSP1: Attagene TRANS-FACTORIAL Multi-Species (XSP1) HepG2 Assay for GAL4 Transcription Factor (Internal Marker) (AID 2283789). The method in brief:
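This background-control endpoint measures GAL4-driven reporter mRNA via RT-PCR and capillary electrophoresis of labelled fragments. Transiently transfected HepG2 cells were treated 24 h, with 3 nM 6-alpha-fluorotestosterone included, and gain-of-signal was fitted against DMSO.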

A short description of assay [17]: ATG_M_06_XSP1: Attagene TRANS-FACTORIAL Multi-Species (XSP1) HepG2 Assay for M06 Transcription Factor (Internal Marker) (AID 2283790). In a few lines:
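This background-control readout tracks M06 reporter mRNA, measured by RT-PCR and capillary electrophoresis. HepG2 cells transiently carrying the GAL4-UAS reporter panel were dosed for 24 h with 3 nM 6-alpha-fluorotestosterone added for partial AR stimulation; increases were scored relative to DMSO.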

Assay [18] is described as follows: ATG_M_61_XSP1: Attagene TRANS-FACTORIAL Multi-Species (XSP1) HepG2 Assay for M61 Transcription Factor (Internal Marker) (AID 2283797). In a few lines: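 Background-control readout: reporter transcripts measured by RT-PCR and capillary electrophoresis 24 h after dosing transiently transfected HepG2 multi-reporter cells, with 3 nM 6-alpha-fluorotestosterone present. Fitted in the positive direction relative to DMSO.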

Chain of zebrafish Estrogen Receptor (ESR1), esr1 (gene 259252) (P57717 whole entry, looked up, the tested form may be a part): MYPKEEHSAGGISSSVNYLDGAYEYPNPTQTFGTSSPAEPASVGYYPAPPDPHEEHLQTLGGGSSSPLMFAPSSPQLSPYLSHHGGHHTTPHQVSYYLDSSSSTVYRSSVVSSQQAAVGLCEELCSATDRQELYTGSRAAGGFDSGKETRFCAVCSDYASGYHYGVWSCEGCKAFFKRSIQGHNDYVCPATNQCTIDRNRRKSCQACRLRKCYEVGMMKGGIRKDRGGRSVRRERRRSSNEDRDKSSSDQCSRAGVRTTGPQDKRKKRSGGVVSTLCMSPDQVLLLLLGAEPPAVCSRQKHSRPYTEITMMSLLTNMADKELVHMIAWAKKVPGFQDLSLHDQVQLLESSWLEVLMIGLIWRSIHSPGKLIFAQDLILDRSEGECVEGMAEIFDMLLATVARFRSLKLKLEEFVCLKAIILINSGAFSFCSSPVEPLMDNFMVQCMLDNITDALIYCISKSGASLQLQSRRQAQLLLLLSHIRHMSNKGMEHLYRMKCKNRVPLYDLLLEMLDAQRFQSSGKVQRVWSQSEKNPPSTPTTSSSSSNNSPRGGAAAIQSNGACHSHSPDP
Chain of Estrogen receptor beta (Homo sapiens) (Q92731 whole entry, looked up, the tested form may be a part): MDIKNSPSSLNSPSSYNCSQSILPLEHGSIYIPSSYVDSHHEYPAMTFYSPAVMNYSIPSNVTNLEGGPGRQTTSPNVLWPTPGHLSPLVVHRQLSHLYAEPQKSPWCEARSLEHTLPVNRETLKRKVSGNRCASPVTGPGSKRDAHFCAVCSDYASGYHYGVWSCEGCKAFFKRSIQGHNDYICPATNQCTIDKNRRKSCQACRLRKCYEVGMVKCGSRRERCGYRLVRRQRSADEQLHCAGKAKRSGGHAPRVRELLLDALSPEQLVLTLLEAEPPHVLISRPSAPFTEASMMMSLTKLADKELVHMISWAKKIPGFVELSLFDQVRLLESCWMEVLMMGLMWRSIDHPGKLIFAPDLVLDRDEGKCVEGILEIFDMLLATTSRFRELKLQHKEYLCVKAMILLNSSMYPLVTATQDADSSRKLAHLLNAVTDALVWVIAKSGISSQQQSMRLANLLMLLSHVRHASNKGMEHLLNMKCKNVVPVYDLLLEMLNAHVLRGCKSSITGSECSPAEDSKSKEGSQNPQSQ
Chain of AR (gene 367) (P10275 whole entry, looked up): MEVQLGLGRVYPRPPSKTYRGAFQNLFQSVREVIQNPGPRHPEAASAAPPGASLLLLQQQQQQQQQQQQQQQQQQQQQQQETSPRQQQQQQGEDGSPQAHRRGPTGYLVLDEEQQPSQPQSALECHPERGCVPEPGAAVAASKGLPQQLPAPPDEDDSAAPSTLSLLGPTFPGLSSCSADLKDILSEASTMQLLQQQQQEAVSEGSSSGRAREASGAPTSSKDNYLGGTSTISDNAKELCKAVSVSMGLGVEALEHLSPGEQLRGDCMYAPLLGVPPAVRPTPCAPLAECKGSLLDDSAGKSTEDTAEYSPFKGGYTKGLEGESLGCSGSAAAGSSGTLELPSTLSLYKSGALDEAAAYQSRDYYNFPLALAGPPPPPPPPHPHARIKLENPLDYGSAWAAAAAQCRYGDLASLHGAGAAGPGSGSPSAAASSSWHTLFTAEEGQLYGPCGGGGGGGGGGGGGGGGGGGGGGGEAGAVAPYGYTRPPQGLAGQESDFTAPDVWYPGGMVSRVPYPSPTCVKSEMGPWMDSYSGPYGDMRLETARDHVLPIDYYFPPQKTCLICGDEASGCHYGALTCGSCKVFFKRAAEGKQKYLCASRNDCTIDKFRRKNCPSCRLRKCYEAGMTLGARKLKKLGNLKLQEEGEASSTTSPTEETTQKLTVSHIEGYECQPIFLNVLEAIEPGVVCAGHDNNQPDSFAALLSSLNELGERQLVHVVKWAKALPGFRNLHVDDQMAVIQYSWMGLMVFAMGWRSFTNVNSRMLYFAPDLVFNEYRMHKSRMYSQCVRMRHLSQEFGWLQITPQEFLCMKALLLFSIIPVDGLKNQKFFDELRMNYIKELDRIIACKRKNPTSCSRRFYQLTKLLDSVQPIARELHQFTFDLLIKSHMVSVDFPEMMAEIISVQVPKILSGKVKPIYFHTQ
Chain of GAL4 Transcription Factor (Internal Marker), GAL4 (gene 855828) (P04386 whole entry, looked up, the tested form may be a part): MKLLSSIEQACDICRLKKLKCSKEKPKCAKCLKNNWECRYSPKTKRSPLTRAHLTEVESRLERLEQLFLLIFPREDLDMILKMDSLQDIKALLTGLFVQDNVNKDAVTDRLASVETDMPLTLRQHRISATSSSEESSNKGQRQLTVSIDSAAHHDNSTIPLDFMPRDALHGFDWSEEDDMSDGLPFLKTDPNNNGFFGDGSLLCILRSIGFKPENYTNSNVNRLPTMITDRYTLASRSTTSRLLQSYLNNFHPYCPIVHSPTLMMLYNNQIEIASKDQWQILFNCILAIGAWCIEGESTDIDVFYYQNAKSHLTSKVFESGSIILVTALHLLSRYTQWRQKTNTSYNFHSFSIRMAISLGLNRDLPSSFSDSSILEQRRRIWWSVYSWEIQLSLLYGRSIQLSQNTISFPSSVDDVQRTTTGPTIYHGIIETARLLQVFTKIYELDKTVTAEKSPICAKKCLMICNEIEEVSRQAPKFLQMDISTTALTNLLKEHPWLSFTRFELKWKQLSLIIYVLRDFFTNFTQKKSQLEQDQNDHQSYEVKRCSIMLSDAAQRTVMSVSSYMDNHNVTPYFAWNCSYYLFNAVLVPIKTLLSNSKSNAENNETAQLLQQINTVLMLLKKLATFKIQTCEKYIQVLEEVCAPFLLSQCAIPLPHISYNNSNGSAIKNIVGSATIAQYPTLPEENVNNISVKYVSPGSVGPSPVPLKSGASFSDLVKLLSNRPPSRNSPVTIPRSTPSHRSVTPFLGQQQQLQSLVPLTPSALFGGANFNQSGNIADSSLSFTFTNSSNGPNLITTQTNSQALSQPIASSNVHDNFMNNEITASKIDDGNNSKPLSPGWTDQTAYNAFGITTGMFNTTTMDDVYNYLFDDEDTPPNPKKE

On to `Nc1ccc(Cc2ccc(N)cc2)cc1`, for which the call in assay [1] was inactive. Moreover, in [2], the AC50 is 28.1 µM (active).

Take `CN(C)C(=O)Nc1ccc(Cl)cc1`: the compound was called inactive in assay [1], in assay [3] and in assay [4]. Besides, in [2], the AC50 is 50 µM (active).

On to `CNC(=O)Oc1cccc2c1OC(C)(C)C2`, for which the compound was classed as inactive in assay [1], in [2], in assay [3] and in assay [5]. The AC50 in [4] is 21.4 µM (active).

For the compound `CC(C)COC(=O)c1ccccc1C(=O)OCC(C)C`, the AC50 in [1] was 74.9 µM (active); in [2], 74.8 µM (active). Moreover, the compound was called inactive in [3] and in assay [4].

In the case of `Cn1cc(-c2ccccc2)c(=O)c(-c2cccc(C(F)(F)F)c2)c1`, the AC50 in assay [1] is 50 µM (active).

Regarding `Cc1cc(N=Nc2ccccc2C)ccc1N`, the AC50 was 66.1 µM (active) in assay [1], 42.2 µM (active) in [2], 50 µM (active) in assay [3] and 52.6 µM (active) in assay [5].

In the case of `CCCCOC(=O)c1ccccc1C(=O)OCc1ccccc1`, the AC50 in assay [6] was 26.6 µM (active); in [7], 6.82 µM (active); in assay [8], 9.27 µM (active); in assay [1], 50 µM (active); in assay [9], 7.32 µM (active); in assay [10], 7.24 µM (active). The AC50 in assay [11] was 7.78 µM (active); in assay [12], 9.3 µM (active); in assay [4], 34 µM (active).

In the case of `CCC(C)c1ccc(O)cc1` (stereo not given), the concentration at half-maximal activity (AC50) is 50 µM (active) in [1], 61.6 µM (active) in assay [2] and 89.2 µM (active) in [3].

As to `ClC1=C(Cl)[C@]2(Cl)[C@H]3[C@H]([C@@H]4C=C[C@H]3C4)[C@@]1(Cl)C2(Cl)Cl`, the AC50 in assay [1] is 18.1 µM (active); in [2], 18.1 µM (active); in assay [3], 74.5 µM (active).

As for `Clc1ccc(C(c2ccc(Cl)cc2)C(Cl)(Cl)Cl)cc1`, the AC50 in assay [6] was 41.7 µM (active); in assay [7] it was 1.95 µM (active); in assay [8], 4.09 µM (active); in assay [1], 8.63 µM (active); in [9], 1.31 µM (active); in assay [10], 17.6 µM (active). Besides, the AC50 is 2.52 µM (active) in assay [11], 3.31 µM (active) in assay [12] and 28.4 µM (active) in assay [3]. Further, the outcome in assay [4] and in assay [13] was inactive.

Turning to `CCCCCOC(=O)c1ccccc1C(=O)OCCCCC`, the outcome in [6], in [9], in assay [10], in [15], in assay [13] and in assay [16] was inactive. Besides, the compound was classed as inactive in assay [17] and in assay [18]. The AC50 was 40.7 µM (active) in assay [7]; 27.3 µM (active) in [8]; 30 µM (active) in assay [1]; 27 µM (active) in [11]; 24.2 µM (active) in [14]; 26.8 µM (active) in assay [12].
